This passage reports sensor-assay potency score (higher = more potent) results from the OligoGym collection.
Further: reference of the scale not given here.

The first experiment deals with ACCN2. Put plainly: pooled miR-30 sensor sort-seq; sequence = guide strand. The following applies: shRNA.
TTTTCATCTGCCATCTGTGTGT displayed a sensor-assay potency score (higher = more potent) of 0.238.
On the same count and under the same terms, the same measure for TGAACTTATAGGTATCAGGATG: -1.02.
Still for that read-out and setting: to TTTGTCCTGCAGTATCTCCAGC belongs -1.1; to TTGAAGTCTTCAGCGCTGCAGA, -0.498; to TAGCACTTTCCATAGCGTGTGA, -0.16.
Still for that read-out and setting: the same measure for TAGTACTGCACACGCTCCGTGC: -0.962; for TTCATCCTGACTATGGATCTGC: 0.145; for TTTGCTGGGGATCTTGACCATG: -1.14.
The sequence TTGCACAGCGTGACAGCAGGGA showed a sensor-assay potency score (higher = more potent) of 0.305.
The sequence TGTAGCACTTTCCATAGCGTGT returned a sensor-assay potency score (higher = more potent) of -0.609.
Still for that read-out and setting: to TCGTTGAGGTTGCACAGCGTGA belongs -1.57; to TCGGTCGTAGAACTCACGCATG, -0.983.

The next experiment concerns the target ACCN3. The experiment is described as above. The following applies: shRNA.
TAGCACTTTCCCATCCGGGTGA came in with a sensor-assay potency score (higher = more potent) of 0.401.
TAAATGTGTAGCACTTTCCCAT had a sensor-assay potency score (higher = more potent) of -0.325.
Same read-out and setting: to TTGCACAGGGTGACAGCCGGGA belongs -0.486.
On the same count and under the same terms, to TGTAGCACTTTCCCATCCGGGT belongs -0.708.
On the same count and under the same terms, to TTCGGCAGCCGCACTTCCGAGC belongs -1.09.
Consider TATCCCAGGACCTTGTCTCGGA, for which the sensor-assay potency score (higher = more potent) was -0.411.
The sequence TGTAGTAGCGCACCCTCTCAGC returned a sensor-assay potency score (higher = more potent) of -1.06.
The same measure, in the same setting: to TTGTCTCGGAACACCTCACAGA belongs -0.903.
Still for that read-out and setting: to TTTCTCGCTCATCCAGGGCAGT belongs -1.12.
The same measure, in the same setting: the same measure for TAGTAGTGGTGAGCAGCTCTGC: -0.938.

The target of another experiment is ACOT1. Described as above. The following applies: shRNA.
Sequence TCGCACGTCGCGCTTCACCAGC gave a sensor-assay potency score (higher = more potent) of -1.56.
The same measure, in the same setting: the same measure for TGAGCAAGTAGTTCACAGCTTC: -0.12.
Still for that read-out and setting: the same measure for TTGTAGCGTAAGGTTCCCCCAA: -1.03; for TACCTCAGGATGACTGAGCAAG: -0.802.
TAGCGCTCGTGCCGCACCCGGC displayed a sensor-assay potency score (higher = more potent) of -1.32.
On the same count and under the same terms, the same measure for TTTTACCTCAGGATGACTGAGC: -0.46; for ATCTTTGGTCACCTTGATGCGA: -0.779.
On the same count and under the same terms, to AGCTCTTCTGGTCAGGTCCTTC belongs -1.49; to AACATGTCCACAATGCCAGGAA, -0.319.
Regarding TTCATAGTTATAGTAAGCCAGA, the sensor-assay potency score (higher = more potent) is -1.24.
The same measure, in the same setting: to ATTCGCACCGGTTCGTCCCAGC belongs -0.912; to AGTTGTGGTCATCCTGACCTAC, -1.25.

In another experiment the target is ACOT6. Described as above. The following applies: shRNA.
TTAGGAATAATCATATCCTTGT displayed a sensor-assay potency score (higher = more potent) of 0.922.
Still for that read-out and setting: to TATCCTTGTAATGTAGAGGAGC belongs -0.764; to TTGATAAGTACAGTGGCTGTGA, 0.402; to TTGGTGATTGTGTTCCTCCAGT, -0.204.
Same read-out and setting: the same measure for TTACTTTTCCTAGATCATCGAC: -0.0892.
Still for that read-out and setting: the same measure for AATACTAGGACCTTTCACCTTT: 0.28.
